According to PubChem BioAssay AID1159580 (chemical genetic matrix, 2015):
Where “and” joins values, the source holds several entries; their conditions need not be identical. Equal entries are not always repeated. About 2,000 (36%) of roughly 5,500 compounds were called active. Another 18% or so got no clear call; they are omitted. Rule as the data show it: active = normalized growth mostly below about 0.91 (no sharp cut-off); inconclusive = no clear call, values can overlap the other calls; inactive = mostly above about 0.92. The list shows a part of the results.

Assay: chemical genetic growth profiling, strain panel (AID 1159580);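 also: tested at 20 µM; growth read once vehicle control cultures reached saturation at 30 °C; 1 = growth at the plate median or of vehicle wells; lower values mean less growth of the strain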
Settings: S. cerevisiae deletion strains, growth OD

Measured: normalized growth

CC(C)N1C(=O)c2ccccc2NS1(=O)=O
inactive: locus YAL013W, strain DEP1, active compounds read low 1 | locus YAL021C, strain ccr4, active compounds read low 0.947 | locus YAL026C, strain drs2, active compounds read low 0.976 | locus YAL030W, strain snc1, active compounds read low 0.963 | locus YBL061C, strain skt5, active compounds read low 0.973 | locus YBR009C, strain hhf1, active compounds read low 0.961 | locus YBR021W, strain FUR4, active compounds read low 0.966 | locus YBR023C, strain chs3, active compounds read low 0.983 | locus YBR171W, strain sec66, active compounds read low 0.968 | locus YBR229C, strain ROT2, active compounds read low 1 | locus YBR231C, strain swc5, active compounds read low 0.994 | locus YBR279W, strain paf1, active compounds read low 0.977 | locus YCL011C, strain gbp2, active compounds read low 0.962 | locus YCL016C, strain dcc1, active compounds read low 0.969 | locus YCL029C, strain bik1, active compounds read low 0.999 | locus YCL069W, strain vba3, active compounds read low 0.969 | locus YCR088W, strain abp1, active compounds read low 0.978 | locus YDL005C, strain med2, active compounds read low 0.973 | locus YDL035C, strain GPR1, active compounds read low 1.01 | locus YDL040C, strain nat1, active compounds read low 0.972 | locus YDL074C, strain BRE1, active compounds read low 1.02 | locus YDL101C, strain DUN1, active compounds read low 1.01 | locus YDL134C, strain PPH21, active compounds read low 0.998 | locus YDL185W, strain tfp1, active compounds read low 1 | locus YDL192W, strain arf1, active compounds read low 1.01 | locus YDR001C, strain nth1, active compounds read low 0.955 | locus YDR069C, strain doa4, active compounds read low 0.995 | locus YDR101C, strain arx1, active compounds read low 0.999 | locus YDR137W, strain rgp1, active compounds read low 0.971 | locus YDR150W, strain NUM1, active compounds read low 0.996 | locus YDR159W, strain sac3, active compounds read low 1.02 | locus YDR162C, strain NBP2, active compounds read low 1.02 | locus YDR195W, strain ref2 0.935 | locus YDR297W, strain sur2, active compounds read low 0.988 | locus YDR318W, strain mcm21, active compounds read low 1.01 | locus YDR334W, strain swr1, active compounds read low 0.957 | locus YDR335W, strain msn5, active compounds read low 0.978 | locus YDR388W, active compounds read low 0.998 | locus YDR392W, strain spt3, active compounds read low 1.02 | locus YDR502C, strain sam2, active compounds read low 1.01 | locus YEL003W, strain gim4, active compounds read low 0.973 | locus YEL037C, strain rad23, active compounds read low 0.976 | locus YEL061C, strain CIN8 (second series), active compounds read low 0.966 | locus YEL061C, strain CIN8, active compounds read low 0.992 | locus YER015W, strain faa2, active compounds read low 0.966 | locus YER016W, strain bim1, active compounds read low 0.965 | locus YER110C, active compounds read low 1 | locus YER111C, strain swi4, active compounds read low 0.979 | locus YER155C, strain BEM2 (second series), active compounds read low 1 | locus YER155C, strain BEM2, active compounds read low 0.994 | locus YER167W, strain BCK2, active compounds read low 1 | locus YFR010W, strain ubp6, active compounds read low 0.96 | locus YGL078C, strain dbp3, active compounds read low 0.993 | locus YGL086W, strain mad1, active compounds read low 0.996 | locus YGL167C, strain pmr1, active compounds read low 0.958 | locus YGL173C, strain kem1, active compounds read low 0.979 | locus YGL227W, strain vid30, active compounds read low 0.989 | locus YGL240W, strain doc1, active compounds read low 1 | locus YGL248W, strain PDE1, active compounds read low 1.01 | locus YGL253W, strain hxk2, active compounds read low 0.984 | locus YGR078C, strain PAC10, active compounds read low 0.995 | locus YGR135W, strain pre9, active compounds read low 1.01 | locus YGR229C, strain SMI1, active compounds read low 1.02 | locus YGR252W, strain gcn5, active compounds read low 1.01 | locus YHR013C, strain ard1, active compounds read low 0.95 | locus YHR027C, strain rpn1, active compounds read low 0.968 | locus YHR030C, strain SLT2, active compounds read low 0.972 and 0.994 | locus YHR079C, strain IRE1 (second series), active compounds read low 1 | locus YHR079C, strain IRE1, active compounds read low 0.982 | locus YHR094C, strain hxt1, active compounds read low 0.996 | locus YHR129C, strain ARP1, active compounds read low 0.996 | locus YHR142W, strain chs7, active compounds read low 0.962 | locus YHR200W, strain rpn10, active compounds read low 0.995 | locus YIL066C, strain RNR3, active compounds read low 1.03 | locus YIL073C, strain SPO22, active compounds read low 1.07 | locus YIL125W, strain kgd1, active compounds read low 1.01 | locus YIR030C, strain dcg1, active compounds read low 0.997 | locus YJL092W, strain hpr5, active compounds read low 0.971 | locus YJL095W, strain BCK1 (second series), active compounds read low 0.969 | locus YJL095W, strain BCK1, active compounds read low 1.01 and 0.986 | locus YJL115W, strain asf1, active compounds read low 0.956 | locus YJL129C, strain trk1, active compounds read low 0.961 | locus YJL134W, strain LCB3, active compounds read low 1 | locus YJL154C, strain vps35, active compounds read low 0.963 | locus YJL164C, strain tpk1, active compounds read low 0.988 | locus YJL166W, strain qcr8, active compounds read low 0.987 | locus YJL168C, strain set2, active compounds read low 1 | locus YJL187C, strain SWE1 (second series), active compounds read low 0.997 | locus YJR043C, strain POL32, active compounds read low 1 | locus YJR066W, strain TOR1, active compounds read low 0.962 | locus YJR075W, strain HOC1, active compounds read low 1.02
